HEK293 tox: cytotoxicity in counter-screen for GLP-1R inverse agonists. HEK293 cAMP-luciferase reporter cells, luminescence, 24 h. Potency, µM (doses to about 38.3 µM), most hits filed as inhibitors. hit rate 0.13% among 410,000. AID 624418;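 further: loss of luciferase light is scored as toxicity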
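A 23 nL compound transfer followed 12 hours of cell culture at 37 deg C; exposure then lasted 24 hr. Luciferase assay detection reagent was dispensed and plates read for luminescence after a 12 min room-temperature wait.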
GLP-1R agonist: agonists of human GLP-1 receptor. hit rate 0.007% among 380,000. Potency, µM (highest dose often 45.6 µM), actives largely listed as activators. HEK293 GLP-1R CRE-luciferase, luminescence, 4-6 h; cells express a hypersensitive GLP-1R form. P43220. AID 624172
Target sequence (P43220 whole entry, looked up): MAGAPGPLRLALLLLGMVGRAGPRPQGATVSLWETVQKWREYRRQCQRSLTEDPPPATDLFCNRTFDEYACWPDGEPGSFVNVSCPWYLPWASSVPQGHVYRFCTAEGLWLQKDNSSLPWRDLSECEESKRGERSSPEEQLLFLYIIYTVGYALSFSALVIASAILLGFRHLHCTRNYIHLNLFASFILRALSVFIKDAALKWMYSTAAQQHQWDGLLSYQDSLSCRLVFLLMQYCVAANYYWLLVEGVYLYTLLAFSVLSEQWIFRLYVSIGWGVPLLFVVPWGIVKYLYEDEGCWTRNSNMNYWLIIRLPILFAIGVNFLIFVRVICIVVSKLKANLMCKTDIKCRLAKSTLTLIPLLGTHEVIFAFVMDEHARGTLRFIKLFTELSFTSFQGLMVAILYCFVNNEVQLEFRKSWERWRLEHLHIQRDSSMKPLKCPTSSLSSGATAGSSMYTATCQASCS
BRCA1 expr up: activators of BRCA1 expression | MCF7-BRCA1-FFLuc reporter, luminescence, 48 h; response scale: scaled: vehicle 0%, 10 µM genistein 100% | Potency, µM (doses to about 46.1 µM), most hits filed as activators | hit rate 1.1% among 380,000 | AID 624202; further: nearly all actives have a fitted effect of over 80% in size
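Activators of BRCA1 expression were detected as increased firefly luciferase luminescence in engineered MCF7 cells after 48 h compound incubation. Signals were scaled to genistein 10 microM as full activation.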
GLP-1R inv ag: GLP-1 receptor (human) inverse agonism; HEK293 GLP-1R CRE-luciferase, luminescence, 24 h; GLP-1R form is constitutively active; Potency, µM (top dose mostly 38.3 µM), hits mostly inhibitors; hit rate 1.6% among 410,000; AID 624417; further: nearly all actives have a fitted effect of over 55% in size
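HEK293 cells stably co-expressing a cAMP-responsive luciferase reporter and constitutively active GLP-1R were seeded, incubated 12 h, then exposed to compounds for 24 h at 37 C. Luminescence was read 12 min after detection reagent; inverse agonists lower signal.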
a7 integrin act: activators of alpha7 integrin expression for muscular dystrophy; Potency, µM (titrated, usually from 38.3 µM), actives largely listed as activators; hit rate 0.064% among 350,000; alpha7betagal myoblasts, beta-gal FDG fluorescence, 48 h; further: nearly all actives have a fitted effect of over 60% in size
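Alpha7betagal+/- myoblasts (passage 13) were plated 16-24 hr, then exposed to compounds (1:260 dilution of DMSO stock) for 48 hours at 37C. After MPER lysis, β-galactosidase reporter activity was read as FDG fluorescence (ex 480/em 540) after 30 minutes.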
A number is an active result; 0 = inactive; ? = inconclusive; - = no result given. A selection: hits, their analogues and other compounds. The true share with any hit is near 2.7%. The call rests on the fitted dose curve; in most records, active means well fitted curve in the direction sought with a large enough effect; inconclusive means small, poorly fitted or top-dose-only effect, or another doubt; inactive means no such curve, though single readings can be large; an effect the other way counts as inactive or inconclusive.

SMILES | HEK293 tox | GLP-1R agonist | BRCA1 expr up | GLP-1R inv ag | a7 integrin act
Cc1ccc2nc(-c3cc(-c4ccccc4)no3)cn2c1 | 0 | 0 | ? | 4µM | 0
c1ccc(COc2ccc(OCCCCN3CCCC3)cc2)cc1 | 0 | 0 | 0 | 11µM | 0
Nc1ncc(Br)cc1S(=O)(=O)NCCC(=O)NCCc1ccccc1 | 0 | 0 | 0 | ? | 0
O=S(=O)(c1cccs1)N1CN(Cc2cccs2)c2nc3ccccc3nc21 | 0 | 0 | 0 | 10µM | 0
COc1ccc(-c2csc(-n3ncc(C(=O)O)c3C(F)(F)F)n2)cc1 | 0 | 0 | ? | 0 | 0
Clc1ccc(SCc2cn3ccccc3n2)cc1 | 0 | 0 | 5.6µM | 0 | 0
O=C(C1CCN(CCCc2ccccc2)CC1)N(CCc1ccccc1)Cc1ccccc1 | ? | 0 | 0 | 10µM | 0
Cc1ccc(CN2CCC(CNc3ncnc4onc(-c5ccc(F)cc5)c34)CC2)cc1 | 0 | - | - | 0 | -
CC1CCCC(C)N1C(=O)c1ccccc1Nc1ccc(SC(F)F)cc1 (configuration not stated) | 0 | 0 | 0 | 5.6µM | 0
Cc1ccc(/C=N/NC(=O)C(O)c2ccccc2)o1 (configuration not stated) | 0 | 0 | 0 | 0 | 0
CN(C)c1ccc(/C=C/C(=O)c2ccccc2O)cc1 | 0 | 0 | 3.2µM | 0 | 0
COc1cccc(NC(=O)c2ccc(CN3CCOCC3)cc2)c1 | 0 | 0 | 11µM | 0 | 0
COCc1nc(-c2ccc(-c3ccccc3)nc2OC)no1 | 0 | 0 | 10µM | 0 | 0
COc1ccc(C)c2sc(N(Cc3cccnc3)C(=O)CCc3ccccc3)nc12 | 0 | - | - | 0 | -
CN(C)CCCNC(=O)c1cc2sc3ccccc3c2s1 | ? | 0 | 0 | 4µM | 0
Cc1[nH]nc(-c2cccnc2)c1N=NN(C)C | 10µM | 0 | 0 | ? | 0
CC(C)OC(=O)c1ccc(NC(=O)c2ccccc2)cc1 | 0 | 0 | 2.5µM | ? | 0
COc1ccc(N2CCN(C(=O)c3cnc(N4CCOCC4)c4ccccc34)CC2)cc1 | 0 | - | - | 0 | -
O=C(/C=C/c1ccc2c(c1)OCO2)N1CCCCC1 | 0 | 0 | 3.5µM | 0 | 0
O=C(CSc1ncnc2c1cnn2CCc1ccccc1)Nc1cccc(C(F)(F)F)c1 | 0 | 0 | 0 | 7.94µM | 0
Cc1c(CC(=O)NC(C)C)c(=O)oc2cc3c(cc12)CCC(C)(C)O3 | 0 | 0 | 11.2µM | 0 | ?
CCCN(CCC)CCNC(=O)C1CCN(c2nc3ccc(CC)cc3s2)CC1 | 0 | - | - | 0 | -
S=C(Nc1ccccc1)Nc1ccc(OCc2ccc(Cl)cc2Cl)cc1 | ? | 0 | 0 | ? | 0
COc1ccc(COc2cc(-c3cccc(OC)c3)nc3ccc(NC(=O)c4ccc(OC)cc4)cc23)cc1 | 0 | 0 | 0 | ? | 0
Cc1ccc(C(=O)CSc2nsc(C)c2C#N)cc1 | 0 | 0 | 6.3µM | 0 | 0
SMILES | HEK293 tox | GLP-1R agonist | BRCA1 expr up | GLP-1R inv ag | a7 integrin act
Cc1nc2nc(CNC(=O)OC(C)(C)C)nn2c(C)c1CCC(=O)NCc1ccccc1Cl | 0 | - | - | 0 | -
COc1nc(C)cc(C)c1S(=O)(=O)c1ccccc1C | 0 | 0 | 0 | ? | 0
CCOc1ccc(C(=O)Nc2ccc3nc(N4CCN(CC)CC4)cc(C)c3c2)cc1 | 0 | 0 | 0 | 0 | 0
O=C(OCc1ccccc1)c1ccc(NCc2cc(O)ccc2O)cc1 | 5µM | 0 | 0 | 7.1µM | 0
CN1C2CCC1CC(NC(=O)n1c(=O)[nH]c3ccccc31)C2 (configuration not stated) | - | 0 | - | - | -
Cn1cc(S(=O)(=O)N2CCCCCC2)cc1C(=O)N1CCN(c2ccccc2F)CC1 | 0 | 0 | 0 | 0 | -
COc1cc(/C=C/C(=O)O[C@H]2CC[C@]34C[C@]35CC[C@]3(C)[C@@H]([C@H](C)CCC=C(C)C)CC[C@@]3(C)C5CCC4C2(C)C)ccc1O (some centres not stated) | - | 0 | - | - | -
O=C(CSc1nc2ccccc2[nH]1)Nc1nc(-c2cccc(Br)c2)cs1 | 0 | 0 | 0 | 0 | 0
CN1CCN(CCOc2ccc(Cc3ccccc3)cc2)CC1 | 0 | 0 | 0 | 11µM | 0
CCN(C(=O)CSc1ncc2c(n1)-c1cc(Cl)ccc1N(Cc1ccccc1)S2(=O)=O)c1cccc(C)c1 | 0 | - | 0 | 0 | -
CN(C)/C=C1\C=Cc2ccccc21 | - | - | 0 | - | -
Cc1c(NC(=O)Nc2ccc(Br)cc2F)sc2nc3n(c(=O)c12)CCC(C)CC3 (configuration not stated) | 0 | - | - | 0 | -
CC(=O)Nc1ccc(NC(=O)c2cc(=O)c3cc(C)cc(C)c3o2)cc1 | 0 | 0 | 0 | 0 | 11.2µM
CC(C)(C)Cc1c(-c2ccc(Cl)cc2)nc2ccc(Cl)cn12 | 0 | 0 | 0 | ? | 0
C1=Cc2ccccc2/C1=C(\Cc1ccncc1)Oc1ccncc1 | - | - | 0 | - | -
Cc1cc(Oc2ccccc2)nc(C#N)n1 | - | - | 0 | - | -
COc1ccc(/C=N/NC(=O)c2cc(C34CC5CC(CC(C5)C3)C4)[nH]n2)cc1OC | 0 | 0 | 0 | 0 | 0
CSc1cccc(NC(=O)c2sc3nc4n(c(=O)c3c2C)CCC4)c1 | 0 | 0 | 8.9µM | 0 | 0
COc1cc(NC(=O)c2ccc(Cl)cc2)c(OC)cc1NC(=O)CN1CCCCC1 | ? | 0 | 0 | 3.55µM | 0
Cc1ccc(NC(=O)CN2CC(C)SC2=NC2CCCCC2)cc1 (configuration not stated) | ? | 0 | 0 | 11µM | 0
CCCc1cc(=O)n2[nH]c(-c3ccc(Cl)cc3)cc2n1 | 0 | 0 | 7.1µM | 0 | ?
Cc1onc(-c2ccccc2Cl)c1C(=O)OCC(=O)N1CCCc2ccccc21 | 0 | 0 | 0 | 10µM | 0
CCOc1ccccc1NC(=O)CCN(c1ccc(C)cc1)S(=O)(=O)c1ccccc1 | 0 | 0 | 0 | 11µM | 0
CCCCn1c(CNC(=O)C23CC4CC(CC(C4)C2)C3)nnc1SCC(=O)Nc1ccc(F)cc1 | 0 | 0 | 0 | ? | -
Cc1ccc(C(=O)NCc2ccc3c(c2)CCO3)cc1C | 0 | 0 | 0 | ? | 0
SMILES | HEK293 tox | GLP-1R agonist | BRCA1 expr up | GLP-1R inv ag | a7 integrin act
Cc1ccc(C)c(OCc2cc(C(=O)N3CC[C@@H]4CCCC[C@H]4C3)no2)c1 | 0 | 0 | ? | 11µM | 0
COc1ccc(CCNC(=O)c2cc(S(=O)(=O)N3CCCCCC3)ccc2OC)cc1OC | 0 | 0 | 0 | 0 | 0
CC(/C=N/NC(=O)c1cccnc1)=C\c1ccccc1 | 0 | 0 | 3.2µM | 0 | 0
COc1ccccc1CNc1nc(Nc2ccc(C)cc2C)c2sccc2n1 | 0 | 0 | 0 | 10µM | -
O=S(=O)(NCC(c1ccco1)S(=O)(=O)c1cccs1)c1ccc(F)c(C(F)(F)F)c1 (configuration not stated) | 0 | - | - | ? | -
O=C(c1cc(COc2ccc(F)cc2Cl)on1)N1CCN(C2CCCCC2)C(=O)C1 | 0 | 0 | 0 | 10µM | 0
Cc1cccc(C)c1N(CCCc1cccnc1)C(=O)[C@@H](C)N | - | 0 | - | - | -
